Bioassay records from PubChem BioAssay.
The list is not random: actives were taken first. Their share in the collection is about 4.8%.
tim23-1 inh: growth inhibitors of tim23-1 mutant yeast, primary screen, luminescence, uHTS | inhibition, % at 20 µM | S. cerevisiae tim23-1 growth, BacTiter-Glo luminescence, 24 h | AID 463212, 2010 | 330,000 compounds, 1.3% hits;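 active = growth inhibition of the mutant yeast at or above 50%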;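 also: temperature-sensitive mutant grown at 25 °C; plate controls were DMSO-treated mutant yeast for no effect and medium wells lacking yeast for full effect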
tim10-1 inh: growth inhibitors of tim10-1 mutant yeast, primary screen, luminescence, uHTS; S. cerevisiae tim10-1 ts strain growth, BacTiter-Glo, 24 h; inhibition, % at 20 µM; 330,000 compounds, 2.2% hits;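 active = inhibition of at least 40%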;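 also: mutant grown at 25 °C; 0% = DMSO wells with yeast and 100% = wells holding no yeast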
SKKanGAS inh: S. pyogenes SKKanGAS growth inhibitors in kanamycin, primary screen, streptokinase expression inhibitor project, SKKanGAS strain, BacTiter-Glo luminescence | 6 h | inhibition, % at 7.5 µM | 300,000 compounds, 1.3% hits | AID 1662, 2009;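 active = mean replicate score, as percent of positive control median, at least 50; inconclusive = mean below 50 but one replicate at or above 50; inactive = mean and every replicate below 50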;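 also: strain carries kanamycin resistance gene driven by streptokinase promoter and grows in 40 µg/ml kanamycin; loss of luminescence reflects streptokinase promoter inhibition or plain growth inhibition; 0% = median of DMSO wells and 100% = positive control at its reference dose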
PfHsp90 yeast 2: growth inhibition of PfHsp90-expressing yeast, primary screen, antimalarial PfHsp90 inhibitor project, S. cerevisiae, BacTiter-Glo luminescence, single point, set 2. BacTiter-Glo ATP, 48 h; yeast lacking PDR1 and PDR3 efflux regulators. inhibition, % at 9.4 µM. 310,000 compounds, 0.32% hits. AID 504621, 2011;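 active = every replicate shows inhibition above about 80%, whatever the replicate mean, limit read from the data; inconclusive = mean inhibition reaches the set limit but some replicate falls short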;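 also: 0% = DMSO neutral controls and 100% = 20 µM radicicol positive controls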
NALP1 yeast inh: NALP1 inflammasome inhibitors in reconstituted yeast, colorimetric, S. cerevisiae, triplicate retest. AID 2071, 2009. S. cerevisiae NALP1/ASC/caspase-1 growth, X-gal OD620, 72 h. 280,000 compounds, 0.61% hits. inhibition, % at 10 µM; in the data active = inhibition mostly above about 24%, no sharp cut-off; inactive = mostly below about 32%
TIM10 inh: growth inhibitors of isogenic TIM10 control yeast, primary screen, counter-screen for tim10-1 yeast inhibitor project, luminescence, uHTS. 330,000 compounds, 1.4% hits. S. cerevisiae TIM10 strain growth, BacTiter-Glo luminescence, 24 h. inhibition, % at 10 µM;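 active = inhibition of 40% or more at the single tested concentration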;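 also: wild-type TIM10 isogenic control strain grown at permissive 25 °C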
The depositor's hits bear a star; ? = inconclusive; nt = no result shown.

SMILES | tim23-1 inh | tim10-1 inh | SKKanGAS inh | PfHsp90 yeast 2 | NALP1 yeast inh | TIM10 inh
Nc1nc(CN2CCN(c3ccccc3)CC2)nc(N2CCCc3ccccc32)n1 | 29 | 38 | 88* | -13 | 0 | 24
CCCNc1nc(N)nc(-c2cc(Cl)ccc2OC)n1 | 23 | 12 | -2 | -1 | nt | -1
CCCC(=O)Nc1nc2ccc(C(=O)OCC)cc2s1 | 22 | 21 | -1 | -11 | 34 | 10
O=C(Cn1c(=O)c2cccn2c2ccc(F)cc21)NCCCN1CCN(c2ccccc2F)CC1 | -132 | -18 | -5 | -3 | -19 | -54
N/C(=N\OC(=O)/C=C/c1ccccc1)c1cccnc1 | 16 | 28 | -9 | 0 | 12 | 10
NS(=O)(=O)c1cccc(NC(=O)COC(=O)c2ccccc2C(=O)c2ccccc2)c1 | 14 | -1 | nt | 45 | nt | 2
Cn1c(=O)c(C#N)c(-c2ccc(F)cc2)c2cc(C(=O)c3cc(Cl)cc(Cl)c3O)cnc21 | 29 | 30 | 99* | -23 | nt | 22
O=C(NCCN1CCN(c2ccccc2)CC1)Nc1ccccc1Cl | 4 | -6 | -3 | -10 | 10 | 11
Cc1cnc(C(=O)N2CCN(c3ccc(C(F)(F)F)cn3)CC2)cn1 | -5 | 2 | 2 | 3 | -11 | -1
COc1cc(/C=C2\C(=N)N3N=CSC3=NC2=O)ccc1OS(=O)(=O)c1ccccc1[N+](=O)[O-] | 9 | 4 | -2 | 18 | 3 | 4
CCN(CC)S(=O)(=O)c1ccc(/C=C/C(=O)Nc2ccccc2N2CCOCC2)cc1 | 29 | 20 | 2 | -13 | 11 | 25
S=C(NNc1nc(Nc2ccccc2)nc(N2CCCCC2)n1)NC1CCCCC1 | 15 | 36 | 60* | -1 | -5 | 14
C/C(CC(=O)Nc1cc(C)ccn1)=N\NC(=O)c1cccc(C)c1O | 2 | 19 | 5 | 101* | 8 | -9
CCN1CCN(CC(=O)N2N=C(c3cccs3)CC2c2ccc(OC)cc2)C(=O)C1=O (stereo not drawn) | 17 | 0 | 7 | -30 | -10 | -1
CCc1ccc(OCC(=O)OC2CCS(=O)(=O)C2)cc1 (stereo not drawn) | 22 | 21 | -3 | 16 | 25* | 12
Cc1ccc(-c2nnc(NC(=O)c3ccco3)o2)c(C)c1 | 21 | 22 | 84* | -22 | nt | 5
CC(C)(C)c1ccc(NC(=O)COC(=O)c2ccc([N+](=O)[O-])s2)cc1 | nt | nt | nt | 109* | 32 | nt
CN1CCN(c2ccc(CNS(=O)(=O)Cc3ccc(Cl)cc3)cc2)CC1 | 8 | 3 | -4 | -1 | 21* | 3
CCOC(=O)C1=C(C)NC(=O)NC1c1ccc(OCCO)c(OC)c1 (stereo not drawn) | -1 | 3 | 6 | -9 | -10 | -17
O=C(O)CCCn1c(O)c(C=C2N=c3ccccc3=N2)sc1=S | 6 | 8 | 5 | -32 | nt | -14
O=[N+]([O-])c1ccc2c(c1)-c1ccccc1C2=NO | nt | nt | nt | 105* | nt | nt
Cc1nn(C(=O)CNS(=O)(=O)c2ccccc2)c(C)c1Sc1ccc(Cl)cc1 | 30 | 6 | 4 | -26 | 24 | 16
CCOc1ccc(NC(=O)COC(=O)CC2CCCCC2)cc1 | 31 | -21 | nt | -14 | nt | 15
CN(C)S(=O)(=O)Oc1ccc(C(=O)Nc2cccc(C(F)(F)F)c2)cc1 | 6 | 24 | -9 | 15 | 4 | 13
N#CC1=C(N)OC2=C(C(=O)CC(c3ccccc3)C2)C1c1ccc2c(c1)OCO2 (stereo not drawn) | 32 | 32 | 2 | 26 | 21 | 19
SMILES | tim23-1 inh | tim10-1 inh | SKKanGAS inh | PfHsp90 yeast 2 | NALP1 yeast inh | TIM10 inh
CN(C)c1ccc(-c2c(-c3ccc4c(c3)OCO4)noc2-c2ccsc2)cn1 | 28 | 36 | 11 | -6 | 24 | 19
Cc1nc(NC(=O)c2ccc(Cl)cc2)sc1-c1csc(Nc2cccc(F)c2)n1 | nt | nt | 73* | nt | 12 | nt
CCc1sc(N(C(=O)Cc2ccccc2)c2cccc(F)c2)nc1-c1ccc(C)cc1 | 10 | 13 | 59* | 10 | 13 | 24
CCCCCCC(=O)NNC(=O)c1c(O)c2ccccc2n(CC)c1=O | 34 | 12 | 112* | -4 | 0 | 21
O=C1C=C(Nc2ccccc2O)c2ccccc2C1=O | 15 | 15 | 52* | -1 | -3 | 20
Cc1ccc(Nc2ccncc2S(N)(=O)=O)cc1 | 3 | -10 | -1 | nt | nt | 7
O=C(Nc1ccc([N+](=O)[O-])cc1)Nc1nc(-c2ccc(Cl)s2)cs1 | nt | nt | 79* | 1 | 22 | nt
CCOc1ccc(S(=O)(=O)NCc2ccccn2)cc1 | 13 | 21 | -3 | -7 | 42* | 19
Cn1c(C(=O)N2CCN(c3ccccn3)CC2)cc2ccccc21 | 20 | 29 | -3 | -2 | -4 | 9
COc1ccc(NC(=O)CSc2nc(O)cc(=O)n2-c2ccccc2OC)cc1 | 1 | 8 | 87* | -9 | 4 | 9
CC1CN(C(=O)N2c3ccccc3Sc3ccccc32)CC(C)O1 (stereo not drawn) | 34 | 26 | 20 | -23 | 17 | 13
Cc1ccccc1C(=O)Nc1ccccc1 | 2 | -14 | -3 | -19 | 31* | -13
CN(C)/C=C/C(=O)c1ccc2noc(-c3cccc(F)c3)c2c1 | 19 | 26 | -2 | 107* | 19 | -2
C=CCSc1nc(-c2ccccc2)c(C#N)c(=O)[nH]1 | 14 | -3 | nt | -15 | 8 | 4
CCOC(=O)C1(CC)NC(c2ccc(OC)c(OC)c2)C2C(=O)N(c3cccc(C(C)=O)c3)C(=O)C21 (stereo not drawn) | -7 | -6 | 1 | 1 | 2 | -5
CC(C)COc1ccc(-c2nn(-c3ccccc3)cc2C(=O)Nc2nccs2)cc1 | -7 | 32 | 96* | -8 | 6 | 6
COc1cc(N2C(=O)C=CC2=O)c(OC)cc1Cl | -12 | 40 | 2 | 109* | -1 | 12
CCOc1cccc2sc(N(CCN(C)C)C(=O)c3ccc4ccccc4c3)nc12 | 29 | 24 | -6 | 13 | 23 | 22
CC(C)(C)OC(=O)CNC(=O)c1[nH]cnc1C(=O)NC1CCN(C(=O)OC(C)(C)C)CC1 | 2 | -6 | -3 | -14 | -6 | 6
CCCCCC(=O)Nc1nnn(CCC)n1 | 15 | 4 | 1 | 10 | 43* | -1
N#Cc1cc(C(=O)c2cc(Cl)ccc2O)cn(-c2ccccc2)c1=O | 42 | 38 | -2 | -16 | 25 | 24
